# According to PubChem BioAssay (Tox21):
# “And” between values parts separate entries of the source, which are not always exact repeats. Equal entries are not always repeated. Inconclusive results are not listed. Entries that show only a call come without a potency. Some compounds were tested as several samples or in several runs, with calls that do not always agree. The source made the active and inactive calls. Unless noted, the call rests on the fitted dose curve; in most records, active means well fitted curve in the direction sought with a large enough effect in the repeat runs; inconclusive means weak or mixed curves; inactive means no such curve, though single readings can be large; an effect the other way counts as inactive or inconclusive.
# How the values were obtained:
# [1] = molecular target: Thyrotropin-releasing hormone receptor (Homo sapiens) (UniProt P34981); assay: qHTS assay to identify small molecule agonists of the thyrotropin-releasing hormone receptor (TRHR) signaling pathway (AID 1346891; calls by dose curve;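 further: HEK293 cells expressing TRHR with calcium dye readout; series mostly up to about 58 µM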)
# Thyrotropin-releasing hormone receptor (Homo sapiens), sequence (P34981 whole entry, looked up): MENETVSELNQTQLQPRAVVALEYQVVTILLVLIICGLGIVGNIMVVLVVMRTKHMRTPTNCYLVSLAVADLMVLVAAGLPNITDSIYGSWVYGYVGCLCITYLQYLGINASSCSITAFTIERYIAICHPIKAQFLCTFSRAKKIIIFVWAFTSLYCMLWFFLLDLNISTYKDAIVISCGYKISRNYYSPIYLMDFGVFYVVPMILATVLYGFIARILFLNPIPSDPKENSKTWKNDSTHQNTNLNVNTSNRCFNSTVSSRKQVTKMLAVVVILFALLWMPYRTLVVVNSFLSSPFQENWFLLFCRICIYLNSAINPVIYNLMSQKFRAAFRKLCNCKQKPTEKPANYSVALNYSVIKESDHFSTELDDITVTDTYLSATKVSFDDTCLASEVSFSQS
# In short: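 In 1536-format, 1500 TRHR-Hek293 cells per well grew 18 h, took up calcium dye for 2 h at 37 °C, received compound, and were read kinetically; 15-point titrations, triplicates.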
# [2] = Human pregnane X receptor (PXR) small molecule agonists, qHTS cell viability counter screen (AID 1346977); further: nearly all actives have a fitted effect of over 50% in size
# In short: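 Readout is CellTiter-Fluor fluorescence from PXR-Luc HepG2 cells. Plated cells rested 5hr, then were treated with compounds for 24hr at 37C and 5% CO2, with reagent present during the last hour.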
# [3] = Caspase-3/7 induction in HepG2 cells by small molecules, qHTS assay (AID 1346978); further: nearly all actives have a fitted effect of over 15% in size
# In short: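 Wild-type HepG2 cells (2,000/well) were settled 5 h at 37 C, 5% CO2, then exposed to compounds in DMSO for 17 h. Caspase-3/7 activity was read by luminescence 30 min after adding Caspase-Glo 3/7 reagent at room temperature.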
# [4] = Caspase-3/7 induction in CHO-K1 cells by small molecules, qHTS assay (AID 1346980); further: nearly all actives have a fitted effect of over 15% in size
# In short: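 Wild-type cells were seeded at 1,500 per well and settled 5 hr at 37 C, 5% CO2, then exposed to DMSO-dissolved compounds for 17 hr. Caspase-Glo 3/7 reagent was added, and luminescence was read after 30min at room temperature.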
# [5] = Caspase-3/7 induction in HepG2 cells by small molecules, qHTS cell viability counter screen (AID 1346981); further: series mostly up to about 92 µM; nearly all actives have a fitted effect of over 30% in size
# In short: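 In this quantitative HTS counter screen, compounds delivered in DMSO were left on unmodified HepG2 cells for 16 hr at 37 C. Viability was then determined fluorometrically with CellTiter-Fluor, in parallel with caspase-3/7 induction in the same wells.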
# [6] = molecular target: Nuclear receptor subfamily 1 group I member 2 (Homo sapiens) (UniProt O75469); assay: Human pregnane X receptor (PXR) small molecule agonists, qHTS assay (AID 1346982); further: nearly all actives have a fitted effect of over 35% in size
# Nuclear receptor subfamily 1 group I member 2 (Homo sapiens), sequence (O75469 whole entry, looked up): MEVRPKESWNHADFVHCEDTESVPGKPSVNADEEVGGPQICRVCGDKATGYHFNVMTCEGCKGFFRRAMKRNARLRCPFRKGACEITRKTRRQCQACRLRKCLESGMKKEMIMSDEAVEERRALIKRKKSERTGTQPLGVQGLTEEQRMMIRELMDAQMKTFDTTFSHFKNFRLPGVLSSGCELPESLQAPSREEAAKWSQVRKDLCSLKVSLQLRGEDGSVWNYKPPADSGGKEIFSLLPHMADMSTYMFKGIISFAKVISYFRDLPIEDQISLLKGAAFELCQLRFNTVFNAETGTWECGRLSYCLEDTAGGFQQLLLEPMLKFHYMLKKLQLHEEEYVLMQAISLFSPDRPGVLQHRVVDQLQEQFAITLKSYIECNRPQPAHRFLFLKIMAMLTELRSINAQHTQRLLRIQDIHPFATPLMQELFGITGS
# In short: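 Reporter HepG2 cells expressing PXR-Luc are cultured in charcoal-stripped FBS (5%), treated with compounds for 24 hr at 37 C, and assayed by ONE-Glo luminescence after 30 min at room temperature.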
# [7] = molecular target: Cytochrome P450 2D6 (Homo sapiens) (UniProt P10635); assay: Cytochrome P450 Family 2 Subfamily D Member 6 (CYP2D6) small molecule antagonists: luciferase reporter qHTS assay (AID 1671196); further: nearly all actives have a fitted effect of over 50% in size; further: potency means the concentration at half of the fitted maximal effect
# Cytochrome P450 2D6 (Homo sapiens), sequence (P10635 whole entry, looked up): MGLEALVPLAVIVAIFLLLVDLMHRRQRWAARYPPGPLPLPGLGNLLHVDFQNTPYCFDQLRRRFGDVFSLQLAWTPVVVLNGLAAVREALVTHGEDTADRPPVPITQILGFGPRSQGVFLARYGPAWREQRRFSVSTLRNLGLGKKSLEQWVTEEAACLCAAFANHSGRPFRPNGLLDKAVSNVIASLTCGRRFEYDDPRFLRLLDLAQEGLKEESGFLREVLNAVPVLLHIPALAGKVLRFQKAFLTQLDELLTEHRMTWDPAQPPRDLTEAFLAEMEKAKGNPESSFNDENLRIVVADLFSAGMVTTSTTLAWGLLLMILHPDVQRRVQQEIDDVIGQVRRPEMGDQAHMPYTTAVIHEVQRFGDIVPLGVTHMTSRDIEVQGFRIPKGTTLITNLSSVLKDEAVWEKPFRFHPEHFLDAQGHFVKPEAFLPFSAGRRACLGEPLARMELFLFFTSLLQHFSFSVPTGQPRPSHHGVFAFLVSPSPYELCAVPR
# In short: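 Test chemicals meet CYP2D6 plus proluciferin substrate (10 min, RT); NADPH regenerating solution then drives turnover for 1 h. Detection reagent halts the reaction; luminescence measured after 20 min.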
# [8] = molecular target: Cytochrome P450 2C19 (Homo sapiens) (UniProt P33261); assay: Cytochrome P450 Family 2 Subfamily C Member 19 (CYP2C19) small molecule antagonists: luciferase reporter qHTS assay (AID 1671197); further: nearly all actives have a fitted effect of over 65% in size; further: potency means the concentration at half of the fitted maximal effect
# Cytochrome P450 2C19 (Homo sapiens), sequence (P33261 whole entry, looked up): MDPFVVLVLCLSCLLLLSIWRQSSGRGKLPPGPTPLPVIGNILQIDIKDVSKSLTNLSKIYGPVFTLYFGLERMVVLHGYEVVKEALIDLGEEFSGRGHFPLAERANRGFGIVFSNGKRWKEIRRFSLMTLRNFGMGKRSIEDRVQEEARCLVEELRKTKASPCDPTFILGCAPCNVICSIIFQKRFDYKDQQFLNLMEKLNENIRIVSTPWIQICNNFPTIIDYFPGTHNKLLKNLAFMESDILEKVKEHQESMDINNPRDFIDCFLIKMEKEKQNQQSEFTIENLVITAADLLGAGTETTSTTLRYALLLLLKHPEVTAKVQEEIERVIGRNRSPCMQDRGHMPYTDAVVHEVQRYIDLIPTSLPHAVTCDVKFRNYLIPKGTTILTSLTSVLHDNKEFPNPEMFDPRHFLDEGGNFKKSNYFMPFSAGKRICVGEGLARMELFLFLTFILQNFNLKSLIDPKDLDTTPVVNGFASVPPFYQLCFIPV
# In short: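 Relative luminescence units recorded 20 min after the detection reagent stopped a 1 h, 37C CYP2C19 reaction on proluciferin substrate, which was started by NADPH regeneration following 10 min room-temperature compound preincubation; ketoconazole positive control.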
# [9] = molecular target: Cytochrome P450 2C9 (Homo sapiens) (UniProt P11712); assay: Cytochrome P450 Family 2 Subfamily C Member 9 (CYP2C9) small molecule antagonists: luciferase reporter qHTS assay (AID 1671198); further: nearly all actives have a fitted effect of over 50% in size; further: potency means the concentration at half of the fitted maximal effect
# Cytochrome P450 2C9 (Homo sapiens), sequence (P11712 whole entry, looked up): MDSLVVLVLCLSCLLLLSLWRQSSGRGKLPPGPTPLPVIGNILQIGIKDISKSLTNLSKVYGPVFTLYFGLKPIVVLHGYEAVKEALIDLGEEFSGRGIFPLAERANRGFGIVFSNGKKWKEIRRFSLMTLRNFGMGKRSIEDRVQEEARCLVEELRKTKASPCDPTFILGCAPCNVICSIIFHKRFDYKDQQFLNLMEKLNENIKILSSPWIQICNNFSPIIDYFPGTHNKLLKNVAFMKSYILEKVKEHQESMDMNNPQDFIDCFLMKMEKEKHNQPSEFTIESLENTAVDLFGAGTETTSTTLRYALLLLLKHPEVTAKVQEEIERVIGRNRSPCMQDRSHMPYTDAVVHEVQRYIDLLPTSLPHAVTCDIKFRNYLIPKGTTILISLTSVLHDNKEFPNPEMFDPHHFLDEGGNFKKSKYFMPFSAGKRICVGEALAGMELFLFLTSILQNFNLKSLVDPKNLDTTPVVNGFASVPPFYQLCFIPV
# In short: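 CYP2C9 activity was measured with a P450-Glo proluciferin substrate. Enzyme–substrate mix was held with compound for 10 min at room temperature, then NADPH regeneration solution was added for 1 h at 37C. Luciferin product was read as luminescence.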
# [10] = molecular target: Cytochrome P450 1A2 (Homo sapiens) (UniProt P05177); assay: Cytochrome P450 Family 1 Subfamily A Member 2 (CYP1A2) small molecule antagonists: luciferase reporter qHTS assay (AID 1671199); further: nearly all actives have a fitted effect of over 50% in size; further: potency means the concentration at half of the fitted maximal effect
# Cytochrome P450 1A2 (Homo sapiens), sequence (P05177 whole entry, looked up): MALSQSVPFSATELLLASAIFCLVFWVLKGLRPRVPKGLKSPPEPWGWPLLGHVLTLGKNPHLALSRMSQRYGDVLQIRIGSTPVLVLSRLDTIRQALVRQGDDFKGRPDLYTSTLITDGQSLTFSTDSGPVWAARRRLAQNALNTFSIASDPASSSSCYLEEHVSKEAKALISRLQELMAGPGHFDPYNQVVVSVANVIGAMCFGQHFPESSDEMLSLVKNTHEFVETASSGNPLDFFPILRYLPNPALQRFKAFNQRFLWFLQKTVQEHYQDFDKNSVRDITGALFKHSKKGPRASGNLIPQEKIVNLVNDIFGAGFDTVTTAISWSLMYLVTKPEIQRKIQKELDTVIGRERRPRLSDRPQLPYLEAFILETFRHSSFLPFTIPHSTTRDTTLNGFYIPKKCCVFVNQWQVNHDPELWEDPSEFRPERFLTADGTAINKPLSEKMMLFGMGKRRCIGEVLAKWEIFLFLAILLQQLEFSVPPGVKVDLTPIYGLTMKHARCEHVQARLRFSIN
# In short: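 Steps: enzyme-substrate mix dispensed; test compounds and furafylline control pinned in; 10 min room temperature; NADPH regeneration solution added, 1 h; reaction stopped with luciferin detection reagent; luminescence read after 20 min.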
# [11] = molecular target: Voltage-gated inwardly rectifying potassium channel KCNH2 (Homo sapiens) (UniProt Q12809); assay: Human Ether-a-go-go-Related Gene (hERG) channel small molecule antagonists: fluorescence cell-based qHTS assay (AID 1671200)
# Voltage-gated inwardly rectifying potassium channel KCNH2 (Homo sapiens), sequence (Q12809 whole entry, looked up): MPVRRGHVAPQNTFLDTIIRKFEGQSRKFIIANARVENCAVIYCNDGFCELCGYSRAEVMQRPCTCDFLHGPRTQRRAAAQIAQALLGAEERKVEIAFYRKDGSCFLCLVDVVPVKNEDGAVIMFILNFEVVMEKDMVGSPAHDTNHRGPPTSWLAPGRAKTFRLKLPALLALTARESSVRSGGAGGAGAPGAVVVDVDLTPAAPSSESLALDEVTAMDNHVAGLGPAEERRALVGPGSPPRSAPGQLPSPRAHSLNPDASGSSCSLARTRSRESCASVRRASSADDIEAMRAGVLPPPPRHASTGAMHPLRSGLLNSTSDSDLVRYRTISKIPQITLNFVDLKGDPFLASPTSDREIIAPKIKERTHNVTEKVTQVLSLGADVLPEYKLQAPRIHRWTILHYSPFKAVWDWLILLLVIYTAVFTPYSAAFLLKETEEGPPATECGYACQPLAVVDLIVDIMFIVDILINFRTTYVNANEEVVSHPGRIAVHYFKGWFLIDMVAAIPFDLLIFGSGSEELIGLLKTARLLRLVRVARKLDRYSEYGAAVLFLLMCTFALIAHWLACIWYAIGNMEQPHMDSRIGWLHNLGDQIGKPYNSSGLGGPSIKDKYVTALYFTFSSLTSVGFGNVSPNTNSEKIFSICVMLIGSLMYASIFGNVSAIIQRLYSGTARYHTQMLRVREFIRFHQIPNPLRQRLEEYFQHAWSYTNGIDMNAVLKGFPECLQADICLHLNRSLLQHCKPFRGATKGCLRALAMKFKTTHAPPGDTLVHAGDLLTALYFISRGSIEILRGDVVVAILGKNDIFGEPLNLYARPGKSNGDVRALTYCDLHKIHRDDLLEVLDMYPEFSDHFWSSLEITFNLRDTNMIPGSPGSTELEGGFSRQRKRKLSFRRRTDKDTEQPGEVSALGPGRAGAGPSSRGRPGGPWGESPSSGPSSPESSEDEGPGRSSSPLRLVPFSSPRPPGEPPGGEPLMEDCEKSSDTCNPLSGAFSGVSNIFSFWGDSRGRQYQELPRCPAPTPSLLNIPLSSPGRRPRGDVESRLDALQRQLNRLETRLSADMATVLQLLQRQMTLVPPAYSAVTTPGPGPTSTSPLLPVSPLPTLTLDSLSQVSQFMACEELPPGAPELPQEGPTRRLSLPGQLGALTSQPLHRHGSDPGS
# In short: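 Measured: Tl+ flux via fluorescence (480/540 nm) in hERG-expressing U2OS cells after 1 h dye loading at room temperature.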
# [12] = molecular target: Cytochrome P450 3A4 (Homo sapiens) (UniProt P08684); assay: Cytochrome P450 Family 3 Subfamily A Member 4 (CYP3A4) small molecule antagonists: luciferase reporter qHTS assay (AID 1671201)
# Cytochrome P450 3A4 (Homo sapiens), sequence (P08684 whole entry, looked up): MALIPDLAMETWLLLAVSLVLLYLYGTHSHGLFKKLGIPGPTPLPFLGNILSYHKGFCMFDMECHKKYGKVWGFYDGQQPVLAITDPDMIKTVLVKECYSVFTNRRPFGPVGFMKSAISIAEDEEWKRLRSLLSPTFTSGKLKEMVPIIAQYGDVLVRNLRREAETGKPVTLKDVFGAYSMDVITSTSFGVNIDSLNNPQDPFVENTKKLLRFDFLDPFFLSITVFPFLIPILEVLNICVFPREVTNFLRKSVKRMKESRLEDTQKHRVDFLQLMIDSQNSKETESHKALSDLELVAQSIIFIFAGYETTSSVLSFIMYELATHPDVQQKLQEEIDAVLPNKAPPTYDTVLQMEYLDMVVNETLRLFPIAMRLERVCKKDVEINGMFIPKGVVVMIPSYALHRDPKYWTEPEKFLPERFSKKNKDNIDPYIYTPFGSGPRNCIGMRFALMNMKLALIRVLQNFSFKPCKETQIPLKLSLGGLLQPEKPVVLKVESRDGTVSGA
# In short: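 Setup: enzyme-substrate mix, compound pin transfer, 10 min RT. Reaction: NADPH regeneration solution, 1 h RT. Readout: detection reagent stops turnover, luminescence measured after 20 min, expressed in relative luminescence units.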
# [13] = Caspase-3/7 induction in CHO-K1 cells by small molecules, qHTS cell viability counter screen (AID 1346979); further: nearly all actives have a fitted effect of over 35% in size; further: potency means the concentration at half of the fitted maximal effect
# In short: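 To flag cytotoxic compounds, treated CHO-K1 wild-type cells were given CellTiter-Fluor at 16hr and read fluorescently after 1hr at 37C; the caspase-3/7 luminescence was measured in these same wells.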
# [14] = molecular target: Nuclear receptor subfamily 1 group I member 2 (Rattus norvegicus) (UniProt Q9R1A7); assay: Rat pregnane X receptor (rPXR) activation by small molecules, qHTS assay (AID 1346983); conditions: rPXR luciferase reporter cells, One-Glo luminescence, 24 h; stronger effect = higher value; further: nearly all actives have a fitted effect of over 20% in size
# Nuclear receptor subfamily 1 group I member 2 (Rattus norvegicus), sequence (Q9R1A7 whole entry, looked up): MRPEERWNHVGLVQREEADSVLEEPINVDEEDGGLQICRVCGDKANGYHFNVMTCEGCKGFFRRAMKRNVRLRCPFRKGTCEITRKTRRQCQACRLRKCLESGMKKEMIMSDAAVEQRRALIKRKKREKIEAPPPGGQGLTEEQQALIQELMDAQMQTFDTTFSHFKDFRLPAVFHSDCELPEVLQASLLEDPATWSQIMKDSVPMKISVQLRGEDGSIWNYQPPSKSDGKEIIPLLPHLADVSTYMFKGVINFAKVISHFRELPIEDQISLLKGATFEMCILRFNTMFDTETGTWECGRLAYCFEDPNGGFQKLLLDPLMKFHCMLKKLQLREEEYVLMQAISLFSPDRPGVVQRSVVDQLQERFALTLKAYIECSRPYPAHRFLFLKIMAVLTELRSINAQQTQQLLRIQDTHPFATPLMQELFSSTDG
# In short: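 Cell-based rPXR luciferase reporter assay, 2,000 cells per well, rested 5hr at 37 C before compound addition in DMSO, then 24 hr at 37 C. One-Glo reagent was added and luminescence read after 30 min at room temperature.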
# [15] = molecular target: Nuclear receptor subfamily 1 group I member 2 (Homo sapiens) (UniProt O75469); assay: CYP3A4 induction through human pregnane X receptor (PXR) by small molecules, qHTS assay (AID 1346984); further: nearly all actives have a fitted effect of over 40% in size
# In short: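 Induction measured in HepG2-based DPX-2 cells co-expressing human PXR and a CYP3A4 promoter-driven luciferase. After a 24-hour compound exposure, cells received CYP3A4 luciferin substrate at 3uM final for 3 hours, and light output was then recorded.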
# [16] = molecular target: Nuclear receptor subfamily 1 group I member 2 (Homo sapiens) (UniProt O75469); assay: Human pregnane X receptor (PXR) activation by small molecules, qHTS assay (AID 1346985); further: nearly all actives have a fitted effect of over 40% in size
# In short: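 DPX-2 cells (HepG2 co-transfected with a PXR response element and a CYP3A4-promoter luciferase construct) were seeded at 2,000 per well, rested 5 hr at 37C, then exposed to DMSO-dissolved compounds for 24 hr. Activation was read as luciferase luminescence.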
SMILES,outcome [1],Potency [2],Potency [3],outcome [4],Potency [5],Potency [6],Potency [7],Potency [8],Potency [9],Potency [10],Potency [11],Potency [12],Potency [13],max activation [14],Potency [15],outcome [16]
CCCCCC(=O)O,inactive,inactive,inactive,inactive,inactive,inactive,inactive,71.1 µM (active) and inactive,inactive,inactive,inactive,inactive,–,–,–,–
C[Si]1(C)O[Si](C)(C)O[Si](C)(C)O[Si](C)(C)O1,inactive,inactive,inactive,inactive,inactive,inactive,inactive,inactive,inactive,inactive,inactive,inactive,inactive,–,–,–
CC(=O)c1ccc(O)cc1,inactive,inactive,inactive,inactive,inactive,inactive,inactive,inactive,inactive,inactive,inactive,inactive,–,–,–,–
O=C(O)c1ccc(S(=O)(=O)N(Cl)Cl)cc1,inactive,inactive,inactive,inactive,inactive,inactive,35.8 µM (active) and inactive,inactive,inactive,inactive,inactive,inactive,inactive,4.13% (inactive),inactive,inactive
CC1(C)S[C@@H]2[C@H](NC(=O)COc3ccccc3)C(=O)N2[C@H]1C(=O)O,inactive,inactive,inactive,inactive,inactive,–,–,inactive,–,inactive,inactive,–,inactive,–,–,–
CN(C)CCOC(=O)COc1ccc(Cl)cc1,inactive,inactive,inactive,inactive,inactive,inactive,35.5 µM (active) and 30.9 µM (active),–,inactive,–,inactive,inactive,–,-3.66% (inactive),inactive,inactive
O=C1CCCC1,inactive,inactive,inactive,inactive,inactive,inactive,inactive,inactive,inactive,inactive,inactive,inactive,inactive,–,–,–
CCCCCCCCCCN,inactive,inactive,–,inactive,inactive,inactive,35.8 µM (active) and 12.6 µM (active),7.14 µM (active) and 5.64 µM (active),–,31.9 µM (active) and 31.7 µM (active),inactive,inactive,inactive,–,–,–
OCc1cccc(Oc2ccccc2)c1,inactive,inactive,inactive,inactive,inactive,–,28.7 µM (active),10.2 µM (active) and 22.4 µM (active),56.4 µM (active),20.3 µM (active) and 39.9 µM (active),inactive,inactive,–,–,–,–
O=[N+]([O-])c1ccc2nc[nH]c2c1,inactive,inactive,inactive,inactive,inactive,inactive,inactive,inactive,–,36.3 µM (active) and 39.9 µM (active),inactive,inactive,inactive,–,–,–
Cc1ccc(C(C)C)c(O)c1,inactive,inactive,inactive,inactive,inactive,–,inactive,71 µM (active) and 34.7 µM (active),–,31.7 µM (active) and 15.5 µM (active),inactive,inactive,inactive,-2.47% (inactive),inactive,inactive
NCCCCCCN,inactive,inactive,inactive,inactive,inactive,–,32 µM (active) and 35.6 µM (active),inactive,inactive,inactive,inactive,inactive,2.75 µM (active) and 19.3 µM (active),–,–,–
O=C(O)c1ccc(C(=O)O)c(C(=O)O)c1,inactive,inactive,–,inactive,inactive,inactive,inactive,inactive,inactive,inactive,inactive,inactive,inactive,–,–,–
O=C(O)/C=C/C(=O)O,inactive,inactive,inactive,inactive,inactive,–,37.6 µM (active) and inactive,inactive,inactive,inactive,inactive,inactive,–,–,–,–
CCCCCCCO,inactive,inactive,inactive,inactive,inactive,–,inactive,72 µM (active) and inactive,inactive,inactive,inactive,inactive,inactive,–,–,–
CC(=O)Oc1ccc(C)cc1,inactive,inactive,inactive,inactive,inactive,inactive,inactive,inactive,inactive,inactive,inactive,inactive,inactive,-1.62% (inactive),inactive,inactive
CSc1ccc(Cl)cc1,inactive,inactive,inactive,inactive,inactive,inactive,inactive,inactive,inactive,inactive,inactive,inactive,inactive,–,–,–
O=C(O)CCCCCCCCC(=O)O,inactive,inactive,–,inactive,inactive,inactive,inactive,50.5 µM (active) and inactive,inactive,–,inactive,inactive,inactive,–,–,–
